Test results reported in PubChem BioAssay AID1159580 (chemical genetic matrix, 2015).
“And” between values parts separate entries of the source, which are not always exact repeats. Equal entries are not always repeated. Hit rate of the full screen: of about 5,500 compounds, about 2,000 (36%) were called active. Not shown: some 18% with an inconclusive outcome. The list shows a part of the results. A number with no mark means an inactive call. Cut-off read from the data, not from the text of the source: active = normalized growth mostly below about 0.91 (no sharp cut-off); inconclusive = no clear call, values can overlap the other calls; inactive = mostly above about 0.92.

Test: chemical genetic growth profiling, strain panel (AID 1159580);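 note: tested at 20 µM; growth read once vehicle control cultures reached saturation at 30 °C; 1 = growth at the plate median or of vehicle wells; lower values mean less growth of the strain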
Conditions: S. cerevisiae deletion strains, growth OD

SMILES: O=C1CC[C@]23C=CC(=O)NCCCCNCCCNC(=O)/C=C/c4ccc(c2c4)O[C@@H]3C1
- normalized growth (locus YAL021C, strain ccr4, hits give low values): 1.02
- normalized growth (locus YAL026C, strain drs2, hits give low values): 1.04
- normalized growth (locus YAL030W, strain snc1, hits give low values): 1.01
- normalized growth (locus YBL061C, strain skt5, hits give low values): 1.02
- normalized growth (locus YBR009C, strain hhf1, hits give low values): 1.03
- normalized growth (locus YBR021W, strain FUR4, hits give low values): 0.999
- normalized growth (locus YBR023C, strain chs3, hits give low values): 1.02
- normalized growth (locus YBR171W, strain sec66, hits give low values): 1.01
- normalized growth (locus YBR229C, strain ROT2, hits give low values): 1.01
- normalized growth (locus YBR231C, strain swc5, hits give low values): 1.01
- normalized growth (locus YBR279W, strain paf1, hits give low values): 1
- normalized growth (locus YCL011C, strain gbp2, hits give low values): 1
- normalized growth (locus YCL016C, strain dcc1, hits give low values): 1.03
- normalized growth (locus YCL029C, strain bik1, hits give low values): 0.997
- normalized growth (locus YCL061C, strain MRC1, hits give low values): 1
- normalized growth (locus YCL069W, strain vba3, hits give low values): 1.01
- normalized growth (locus YCR088W, strain abp1, hits give low values): 1.02
- normalized growth (locus YDL005C, strain med2, hits give low values): 1.02
- normalized growth (locus YDL035C, strain GPR1, hits give low values): 1.05
- normalized growth (locus YDL040C, strain nat1, hits give low values): 1
- normalized growth (locus YDL074C, strain BRE1, hits give low values): 1.05
- normalized growth (locus YDL101C, strain DUN1, hits give low values): 1
- normalized growth (locus YDL134C, strain PPH21, hits give low values): 0.954
- normalized growth (locus YDL185W, strain tfp1, hits give low values): 0.993
- normalized growth (locus YDL192W, strain arf1, hits give low values): 1.02
- normalized growth (locus YDR001C, strain nth1, hits give low values): 1.01
- normalized growth (locus YDR069C, strain doa4, hits give low values): 1.03
- normalized growth (locus YDR101C, strain arx1, hits give low values): 0.997
- normalized growth (locus YDR137W, strain rgp1, hits give low values): 0.993
- normalized growth (locus YDR150W, strain NUM1, hits give low values): 1.01
- normalized growth (locus YDR159W, strain sac3, hits give low values): 1.03
- normalized growth (locus YDR162C, strain NBP2, hits give low values): 1.02
- normalized growth (locus YDR195W, strain ref2): 1.02
- normalized growth (locus YDR297W, strain sur2, hits give low values): 1.01
- normalized growth (locus YDR318W, strain mcm21, hits give low values): 1.01
- normalized growth (locus YDR334W, strain swr1, hits give low values): 1.01
- normalized growth (locus YDR335W, strain msn5, hits give low values): 1.03
- normalized growth (locus YDR388W, hits give low values): 0.993
- normalized growth (locus YDR392W, strain spt3, hits give low values): 1.01
- normalized growth (locus YDR502C, strain sam2, hits give low values): 0.963
- normalized growth (locus YEL003W, strain gim4, hits give low values): 1.01
- normalized growth (locus YEL037C, strain rad23, hits give low values): 1.02
- normalized growth (locus YEL061C, strain CIN8 (second series), hits give low values): 1.01
- normalized growth (locus YEL061C, strain CIN8, hits give low values): 1.01
- normalized growth (locus YER015W, strain faa2, hits give low values): 1.01
- normalized growth (locus YER016W, strain bim1, hits give low values): 1.02
- normalized growth (locus YER110C, hits give low values): 0.981
- normalized growth (locus YER111C, strain swi4, hits give low values): 1.01
- normalized growth (locus YER155C, strain BEM2 (second series), hits give low values): 1.01
- normalized growth (locus YER155C, strain BEM2, hits give low values): 1.01
- normalized growth (locus YER167W, strain BCK2, hits give low values): 1.02
- normalized growth (locus YFR010W, strain ubp6, hits give low values): 1.02
- normalized growth (locus YGL078C, strain dbp3, hits give low values): 0.987
- normalized growth (locus YGL086W, strain mad1, hits give low values): 0.99
- normalized growth (locus YGL167C, strain pmr1, hits give low values): 1.03
- normalized growth (locus YGL173C, strain kem1, hits give low values): 1.02
- normalized growth (locus YGL227W, strain vid30, hits give low values): 1.02
- normalized growth (locus YGL240W, strain doc1, hits give low values): 1.02
- normalized growth (locus YGL248W, strain PDE1, hits give low values): 1
- normalized growth (locus YGL253W, strain hxk2, hits give low values): 1.02
- normalized growth (locus YGR135W, strain pre9, hits give low values): 0.951
- normalized growth (locus YGR252W, strain gcn5, hits give low values): 0.903
- normalized growth (locus YHR013C, strain ard1, hits give low values): 1.41 [resistant] (active)
- normalized growth (locus YHR027C, strain rpn1, hits give low values): 1
- normalized growth (locus YHR030C, strain SLT2, hits give low values): 1.05
- normalized growth (locus YHR079C, strain IRE1 (second series), hits give low values): 0.995
- normalized growth (locus YHR079C, strain IRE1, hits give low values): 1.04
- normalized growth (locus YHR094C, strain hxt1, hits give low values): 0.993
- normalized growth (locus YHR129C, strain ARP1, hits give low values): 1.01
- normalized growth (locus YHR142W, strain chs7, hits give low values): 1.01
- normalized growth (locus YHR200W, strain rpn10, hits give low values): 0.963
- normalized growth (locus YIL066C, strain RNR3, hits give low values): 1.04
- normalized growth (locus YIL073C, strain SPO22, hits give low values): 0.97
- normalized growth (locus YIL125W, strain kgd1, hits give low values): 0.988
- normalized growth (locus YIR030C, strain dcg1, hits give low values): 0.997
- normalized growth (locus YJL092W, strain hpr5, hits give low values): 1.01
- normalized growth (locus YJL095W, strain BCK1 (second series), hits give low values): 1.04
- normalized growth (locus YJL095W, strain BCK1, hits give low values): 1.01 and 1.04
- normalized growth (locus YJL115W, strain asf1, hits give low values): 1.02
- normalized growth (locus YJL129C, strain trk1, hits give low values): 1.01
- normalized growth (locus YJL134W, strain LCB3, hits give low values): 1.01
- normalized growth (locus YJL154C, strain vps35, hits give low values): 1.01
- normalized growth (locus YJL164C, strain tpk1, hits give low values): 0.974
- normalized growth (locus YJL166W, strain qcr8, hits give low values): 1.04
- normalized growth (locus YJL168C, strain set2, hits give low values): 1
- normalized growth (locus YJL187C, strain SWE1 (second series), hits give low values): 0.99
- normalized growth (locus YJR043C, strain POL32, hits give low values): 1.04
- normalized growth (locus YJR066W, strain TOR1, hits give low values): 0.98
- normalized growth (locus YKL009W, strain mrt4, hits give low values): 1.04
- normalized growth (locus YKL068W, hits give low values): 0.993
- normalized growth (locus YKL085W, strain MDH1 (second series), hits give low values): 0.997
- normalized growth (locus YKL085W, strain MDH1, hits give low values): 0.997
- normalized growth (locus YKL160W, strain elf1, hits give low values): 1.04
- normalized growth (locus YKR001C, strain vps1, hits give low values): 0.977
- normalized growth (locus YKR026C, strain gcn3, hits give low values): 1.01
- normalized growth (locus YKR091W, strain srl3, hits give low values): 1.01
- normalized growth (locus YLL001W, strain dnm1, hits give low values): 0.965
- normalized growth (locus YLL026W, hits give low values): 1.01
- normalized growth (locus YLL041C, strain sdh2, hits give low values): 1.01
- normalized growth (locus YLR027C, strain aat2, hits give low values): 1.01
- normalized growth (locus YLR039C, strain RIC1, hits give low values): 1.08
- normalized growth (locus YLR058C, strain SHM2, hits give low values): 1.01
- normalized growth (locus YLR102C, strain apc9, hits give low values): 0.985
- normalized growth (locus YLR113W, strain HOG1, hits give low values): 0.962
- normalized growth (locus YLR221C, strain rsa3, hits give low values): 1.01
- normalized growth (locus YLR258W, strain gsy2, hits give low values): 1.01
- normalized growth (locus YLR262C, strain YPT6 (second series), hits give low values): 1
- normalized growth (locus YLR268W, strain sec22, hits give low values): 1.01
- normalized growth (locus YLR320W, strain mms22, hits give low values): 1.04
- normalized growth (locus YLR330W, strain CHS5, hits give low values): 1.01
- normalized growth (locus YLR342W, strain FKS1 (second series), hits give low values): 1.04
- normalized growth (locus YLR342W, strain FKS1, hits give low values): 1
- normalized growth (locus YLR357W, strain rsc2, hits give low values): 1.01
- normalized growth (locus YLR370C, strain arc18, hits give low values): 1.02
- normalized growth (locus YLR371W, strain rom2, hits give low values): 1
- normalized growth (locus YLR384C, strain iki3, hits give low values): 1
- normalized growth (locus YLR418C, strain cdc73, hits give low values): 0.959
- normalized growth (locus YML016C, strain PPZ1, hits give low values): 1.01
- normalized growth (locus YML032C, strain rad52, hits give low values): 0.993
- normalized growth (locus YML120C, strain ndi1, hits give low values): 0.993
- normalized growth (locus YML124C, strain tub3, hits give low values): 0.988
- normalized growth (locus YMR058W, strain fet3, hits give low values): 1.02
- normalized growth (locus YMR078C, strain ctf18, hits give low values): 0.986
- normalized growth (locus YMR125W, strain sto1, hits give low values): 1
- normalized growth (locus YMR129W, hits give low values): 1
- normalized growth (locus YMR205C, strain PFK2, hits give low values): 1.01
- normalized growth (locus YMR223W, strain ubp8, hits give low values): 0.969
- normalized growth (locus YMR231W, strain pep5, hits give low values): 1.02
- normalized growth (locus YMR307W, strain GAS1, hits give low values): 1.05
- normalized growth (locus YNL067W, strain RPL9B, hits give low values): 0.976
- normalized growth (locus YNL071W, strain lat1, hits give low values): 1.02
- normalized growth (locus YNL153C, strain GIM3, hits give low values): 0.996
- normalized growth (locus YNL183C, strain NPR1, hits give low values): 0.99
- normalized growth (locus YNL209W, strain ssb2, hits give low values): 1.01
- normalized growth (locus YNL233W, strain BNI4, hits give low values): 0.998
- normalized growth (locus YNL248C, strain rpa49, hits give low values): 1.03
- normalized growth (locus YNL250W, strain rad50, hits give low values): 0.959
- normalized growth (locus YNL271C, strain bni1, hits give low values): 0.999
- normalized growth (locus YNL298W, strain CLA4, hits give low values): 0.997
- normalized growth (locus YNL307C, strain MCK1, hits give low values): 0.983
- normalized growth (locus YNL322C, strain KRE1 (second series), hits give low values): 1.01
- normalized growth (locus YNL322C, strain KRE1, hits give low values): 1.01
- normalized growth (locus YNR049C, strain mso1, hits give low values): 1.03
- normalized growth (locus YNR052C, strain pop2, hits give low values): 0.972
- normalized growth (locus YOL006C, strain TOP1, hits give low values): 1.09
- normalized growth (locus YOL012C, strain htz1): 0.612
- normalized growth (locus YOL147C, strain pex11, hits give low values): 0.99
- normalized growth (locus YOR001W, strain rrp6, hits give low values): 1.03
- normalized growth (locus YOR061W, strain CKA2, hits give low values): 1.02
- normalized growth (locus YOR069W, strain VPS5, hits give low values): 1
- normalized growth (locus YOR070C, strain gyp1, hits give low values): 1.02
- normalized growth (locus YOR080W, strain dia2, hits give low values): 1.01
- normalized growth (locus YOR083W, strain WHI5, hits give low values): 1.01
- normalized growth (locus YOR106W, strain vam3, hits give low values): 1.01
- normalized growth (locus YOR136W, strain idh2, hits give low values): 0.979
- normalized growth (locus YOR144C, strain elg1, hits give low values): 0.987
- normalized growth (locus YOR184W, strain ser1, hits give low values): 1.03
- normalized growth (locus YOR231W, strain MKK1, hits give low values): 1.03
- normalized growth (locus YOR265W, strain rbl2, hits give low values): 0.991
- normalized growth (locus YOR270C, strain vph1, hits give low values): 1.07
- normalized growth (locus YOR290C, strain snf2, hits give low values): 1.01
- normalized growth (locus YOR316C, strain cot1, hits give low values): 0.984
- normalized growth (locus YPL051W, strain arl3, hits give low values): 1.02
- normalized growth (locus YPL055C, strain LGE1, hits give low values): 1.04
- normalized growth (locus YPL078C, strain atp4, hits give low values): 1.01
- normalized growth (locus YPL106C, strain sse1, hits give low values): 1.06
- normalized growth (locus YPL240C, strain hsp82, hits give low values): 1.01
- normalized growth (locus YPL241C, strain CIN2, hits give low values): 1.01
- normalized growth (locus YPL256C, strain CLN2, hits give low values): 1.05
- normalized growth (locus YPR119W, strain clb2, hits give low values): 0.992
- normalized growth (locus YPR141C, strain kar3, hits give low values): 0.993
- normalized growth (locus YPR163C, strain tif3, hits give low values): 0.99
- normalized growth (locus YPR167C, strain met16, hits give low values): 0.985
- normalized growth (strain wtn01, hits give low values): 0.99
